Bioassay records: PubChem BioAssay, National Center for Advancing Translational Sciences (NCATS)
HT1080-NT tox = qHTS for induction of synthetic lethality in tumor cells producing 2HG: qHTS for the HT-1080-NT fibrosarcoma cell line; HT-1080-NT fibrosarcoma viability, CellTiter-Glo ATP luminescence, 48 h; Potency, µM (doses to about 46.1 µM), inactives show top-dose activity, negative = less viability, actives largely listed as cytotoxic; 360,000 compounds, 1.6% hits;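 further: NT is the 2HG producing partner of a matched IDH1 knockdown line; potency means the concentration at half of the fitted maximal effect; 0% = DMSO-treated cells and -100% = media-only wells without cells; nearly all actives have a fitted effect of over 55% in size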
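Toxicity toward the 2HG-producing NT line was scored as %Activity, normalised to DMSO and no-cell wells, from CellTiter-Glo luminescence after 48 hours' treatment.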
ELG1 DNA repair = qHTS screen for small molecules that inhibit ELG1-dependent DNA repair in human embryonic kidney (HEK293T) cells expressing luciferase-tagged ELG1; HEK293T ELG1-luciferase reporter, luminescence, 16 h; DNA damage induced by 5-fluorouridine; Potency, µM (doses to about 46.1 µM), for the others: at the highest dose activity change, negative = inhibition, most hits filed as inhibitors; 330,000 compounds, 2.3% hits; AID 504467, 2011; further: potency means the concentration at half of the fitted maximal effect; nearly all actives have a fitted effect of over 55% in size
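In this reporter screen, reduction of luminescence relative to DMSO vehicle indicated activity. Compounds and 5-fluorouridine were added together to 2,000 cells per well, incubated for 16 hr at 37 °C, then developed with ONE-Glo.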
IL1B secr inh = qHTS for Inhibitors of Inflammasome Signaling: IL-1-beta AlphaLISA Primary Screen; THP-1 LPS/ATP IL-1B secretion, AlphaLISA, 16 h; active compounds read low; activity change, % at 57.5 µM; 360,000 compounds, 4.7% hits; in the data active means activity change below about -50%; inconclusive means mostly about -30% to -49%
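Secreted IL-1B measured by AlphaLISA bead assay after 16 h compound exposure of THP-1 cells; compounds (final up to 57.5 uM) added 1 h before LPS (250 ng/mL) and ATP (1.25 mM) stimulation; lower signal means less secretion.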
DT40 TDP1 CPT = qHTS for Inhibitors of human tyrosyl-DNA phosphodiesterase 1 (TDP1): qHTS in cells in presence of CPT. chicken DT40 Tdp1-/-;hTDP1 cells + 20 nM CPT, ATP luminescence, 48 h. 420,000 compounds, 12% hits. Potency, µM (titrated, usually from 46.2 µM), without a hit: top-dose activity change, negative = growth inhibition, usual class: inhibitors; further: potency means the concentration at half of the fitted maximal effect; nearly all actives have a fitted effect of over 55% in size
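Chicken DT40 Tdp1-/- cells stably complemented with human TDP1 were seeded at 400 cells/well in medium containing 20 nM camptothecin, exposed to pin-transferred compounds, and grown at 37 °C for at least 48 hr. Viability was read as ATP luminescence.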
HT1080 IDH1KD tx = qHTS for induction of synthetic lethality in tumor cells producing 2HG: qHTS for the HT-1080-IDH1KD cell line; HT-1080 IDH1 knockdown viability, ATP luminescence, 48 h; Potency, µM (titrated, usually from 46.1 µM), for the others: top-dose activity, negative = toxicity, actives largely listed as cytotoxic; 360,000 compounds, 2% hits;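 further: potency means the concentration at half of the fitted maximal effect; 0% = DMSO wells and -100% = cell-free medium wells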
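In this qHTS, HT-1080 cells depleted of IDH1 are exposed for 48 h at 37 °C to compound titrations. Toxicity is scored from CellTiter-Glo luminescence, with DMSO as full viability and medium alone as none.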
DT40 TDP1 no CPT = qHTS for Inhibitors of human tyrosyl-DNA phosphodiesterase 1 (TDP1): qHTS in cells in absence of CPT. AID 686978, 2013. 420,000 compounds, 15% hits. Potency, µM (titrated, usually from 46.2 µM), without a hit: at the top dose activity change, negative = growth inhibition, actives largely listed as inhibitors. DT40 Tdp1-/- hTDP1 cells, no CPT, ATP luminescence, 48 h; further: potency means the concentration at half of the fitted maximal effect; nearly all actives have a fitted effect of over 55% in size
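Camptothecin absent (DMSO only). Human TDP1-complemented DT40 knockout cells, 400 cells/well, 37 °C for minimum 48 hr; ATP measured via CellTiter-Glo, 30 min dark incubation, luminescence.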
ELG1 Luc conf = HTS assay for small molecules that inhibit ELG1-dependent DNA repair in human embryonic kidney (HEK293T) cells expressing luciferase-tagged ELG1: Hit Confirmation; HEK293T ELG1-luciferase levels, luminescence; cells co-treated with 5-fluorouridine; shares compounds with ELG1 DNA repair; 670 compounds, 68% hits; Potency, µM (top dose mostly 46.1 µM), for the others: at the highest dose activity change, negative = inhibition, usual class: inhibitors; further: potency means the concentration at half of the fitted maximal effect; nearly all actives have a fitted effect of over 55% in size
Target sequence (Q96QE3 whole entry, looked up): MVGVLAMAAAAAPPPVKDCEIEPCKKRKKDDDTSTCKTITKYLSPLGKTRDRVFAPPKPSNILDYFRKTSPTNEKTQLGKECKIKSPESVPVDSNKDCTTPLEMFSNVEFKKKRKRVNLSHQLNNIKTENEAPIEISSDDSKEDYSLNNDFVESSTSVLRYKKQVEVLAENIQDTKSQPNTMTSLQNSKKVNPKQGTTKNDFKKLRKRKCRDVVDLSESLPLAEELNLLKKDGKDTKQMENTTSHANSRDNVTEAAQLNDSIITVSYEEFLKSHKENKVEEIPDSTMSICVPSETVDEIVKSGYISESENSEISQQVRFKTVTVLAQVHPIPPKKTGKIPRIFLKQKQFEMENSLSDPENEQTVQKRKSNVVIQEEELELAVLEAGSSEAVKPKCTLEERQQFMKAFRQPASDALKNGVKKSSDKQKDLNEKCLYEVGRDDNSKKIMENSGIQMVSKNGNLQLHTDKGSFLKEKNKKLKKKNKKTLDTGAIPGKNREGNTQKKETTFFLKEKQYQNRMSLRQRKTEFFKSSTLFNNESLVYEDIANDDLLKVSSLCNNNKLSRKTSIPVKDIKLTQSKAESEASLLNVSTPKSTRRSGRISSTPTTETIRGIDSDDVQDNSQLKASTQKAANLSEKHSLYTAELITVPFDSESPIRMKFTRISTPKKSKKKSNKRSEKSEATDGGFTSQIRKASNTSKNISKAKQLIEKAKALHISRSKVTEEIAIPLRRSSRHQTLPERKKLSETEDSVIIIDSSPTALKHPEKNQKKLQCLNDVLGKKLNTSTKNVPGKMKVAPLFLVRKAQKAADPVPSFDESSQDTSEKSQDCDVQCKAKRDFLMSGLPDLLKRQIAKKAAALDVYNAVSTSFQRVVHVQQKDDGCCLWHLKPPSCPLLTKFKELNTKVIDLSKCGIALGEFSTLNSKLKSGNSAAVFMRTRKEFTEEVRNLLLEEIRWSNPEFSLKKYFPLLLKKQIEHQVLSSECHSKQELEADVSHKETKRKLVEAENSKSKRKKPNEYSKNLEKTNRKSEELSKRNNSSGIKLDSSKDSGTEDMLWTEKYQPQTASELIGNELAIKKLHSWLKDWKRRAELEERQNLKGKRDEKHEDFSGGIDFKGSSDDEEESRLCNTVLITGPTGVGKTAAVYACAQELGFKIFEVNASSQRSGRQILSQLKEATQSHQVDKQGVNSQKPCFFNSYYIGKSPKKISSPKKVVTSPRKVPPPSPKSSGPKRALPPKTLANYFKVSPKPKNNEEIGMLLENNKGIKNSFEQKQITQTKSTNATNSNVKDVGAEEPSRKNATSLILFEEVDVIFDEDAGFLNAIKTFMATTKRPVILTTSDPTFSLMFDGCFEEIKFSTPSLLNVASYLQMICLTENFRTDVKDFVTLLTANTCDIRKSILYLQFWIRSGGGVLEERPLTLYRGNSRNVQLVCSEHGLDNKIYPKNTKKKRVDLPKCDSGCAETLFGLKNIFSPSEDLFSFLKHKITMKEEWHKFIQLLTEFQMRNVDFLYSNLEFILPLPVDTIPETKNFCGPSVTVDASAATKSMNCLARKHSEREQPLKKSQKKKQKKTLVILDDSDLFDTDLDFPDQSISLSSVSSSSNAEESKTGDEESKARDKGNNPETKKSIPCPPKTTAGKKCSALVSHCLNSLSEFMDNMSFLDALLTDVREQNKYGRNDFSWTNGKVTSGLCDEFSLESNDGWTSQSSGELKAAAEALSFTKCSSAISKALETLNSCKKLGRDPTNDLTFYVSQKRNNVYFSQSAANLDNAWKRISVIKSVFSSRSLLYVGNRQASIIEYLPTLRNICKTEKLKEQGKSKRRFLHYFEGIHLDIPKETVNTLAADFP
ELG1-Luc MMS = inhibits ELG1-dependent repair under MMS stimulation in HEK293T cells; shares compounds with ELG1 DNA repair; HEK293T luciferase-tagged ELG1 level, MMS stimulated; Potency, µM (series often up to 46.1 µM), for the others: top-dose activity change, negative = inhibition, most hits filed as inhibitors; 670 compounds, 53% hits; AID 624249; further: potency means the concentration at half of the fitted maximal effect; nearly all actives have a fitted effect of over 60% in size
ELG1 5FU viab = qHTS screen for small molecules that inhibit ELG1-dependent DNA repair: Hit Confirmation with 5FU Viability. cell viability with 5-FU, ELG1-dependent repair. 670 tested, under 10 active. shares compounds with ELG1 DNA repair. Potency, µM (highest dose often 46.1 µM), without a hit: at the top dose activity change, negative = viability loss, most hits filed as cytotoxic;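 further: ELG1-luc HEK293T cells cotreated with 5-fluorouridine at 10 µM final; potency means the concentration at half of the fitted maximal effect; viability measured 16 h after compound addition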
ELG1 MMS cell = qHTS screen for small molecules that inhibit ELG1-dependent DNA repair: Hit Confirmation with MMS Viability | shares compounds with ELG1 DNA repair | Cell viability with MMS, ELG1-dependent DNA repair | Potency, µM (series often up to 46.1 µM), without a hit: at the top dose activity change, negative = viability loss, usual class: cytotoxic | 670 compounds, 33% hits;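 further: ELG1-luc HEK293T cells co-treated with 10 µM MMS; potency means the concentration at half of the fitted maximal effect; viability read 16 h after compound addition; nearly all actives have a fitted effect of over 60% in size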
ELG1 unstim viab = qHTS screen for small molecules that inhibit ELG1-dependent DNA repair: Hit Confirmation with Unstimulated Viability Assay. shares compounds with ELG1 DNA repair. cell viability counter-screen, unstimulated, luminescence. Potency, µM (highest dose often 45.9 µM), for inactives: at the top dose activity change, negative = loss of viability, most hits filed as cytotoxic. 900 compounds, 8% hits. AID 624252, 2012;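 further: potency means the concentration at half of the fitted maximal effect; compound exposure lasted 16 hours before reading; nearly all actives have a fitted effect of over 55% in size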
* hit, by the source's call; ? = inconclusive; nt = no result given. Only some compounds are listed: those with a hit (about 19% of all), similar ones and a draw of the others. Unless noted, the call rests on the fitted dose curve; in most records, active means well fitted curve in the direction sought with a large enough effect; inconclusive means small, poorly fitted or top-dose-only effect, or another doubt; inactive means no such curve, though single readings can be large; an effect the other way counts as inactive or inconclusive. Unless noted, on the % scale 0 is the no-effect control and ±100 the full control effect.

SMILES	HT1080-NT tox	ELG1 DNA repair	IL1B secr inh	DT40 TDP1 CPT	HT1080 IDH1KD tx	DT40 TDP1 no CPT	ELG1 Luc conf	ELG1-Luc MMS	ELG1 5FU viab	ELG1 MMS cell	ELG1 unstim viab
O=C(NCc1ccccc1)C(c1cccc2ccccc12)n1c(=O)c(-c2ccco2)nc2ccccc21 (stereo not given)	-3%	nt	-5	?	-2%	?	nt	nt	nt	nt	nt
O=C(CSc1nc2ccc(NC(=O)CSc3nnnn3Cc3ccccc3)cc2s1)Nc1ccccc1	?	4.6µM*	28	-17%	?	-22%	?	7.9µM*	-2%	13µM*	?
CC(C)(C)C(=O)Nc1cccc(-c2nnc(-c3cccc(NC(=O)C(C)(C)C)c3)o2)c1	-3%	4.6µM*	35	?	-2%	?	7.9µM*	?	15%	-1%	?
C=C(C)Cn1c(N(CCO)Cc2ccccc2)nc2c1c(=O)[nH]c(=O)n2C	-1%	-7%	0	-27%	11%	-17%	nt	nt	nt	nt	nt
O=C(Nc1ccc(C(=O)N2CCCCC2)cc1)C1CC1	28%	nt	2	-3%	22%	-16%	nt	nt	nt	nt	nt
